Bioassay records (PubChem)
Rows were chosen to be rich in hits. Some 2.2% of all compounds tested hit in one or more screens of this group.
TDP-43 yeast inh – qHTS of TDP-43 Inhibitors. TDP-43 expressing yeast growth rescue, BacTiter-Glo, 24 h. Potency, µM (doses to about 46.1 µM), inactives show at the highest dose growth rescue (activation), usual class: activators. actives 1.8% (n = 410,000); note: % of control where 0% means no effect; nearly all actives have a fitted effect of over 50% in size
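In this qHTS, compounds that restore growth of yeast expressing TDP-43 appear as activators. Cells (OD600=0.02, galactose medium, raffinose-pregrown) are incubated with compound 24 hr at 30 deg C and growth is quantified by BacTiter-Glo.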
ERG Ets-DNA blk – qHTS for Small Molecule Inhibitors of the ERG Ets/DNA interaction | Potency, µM (top dose mostly 76.9 µM), inactives show top-dose FP activity, negative = inhibition, hits mostly inhibitors | Transcriptional regulator ERG (Homo sapiens), P11308 | AID 624246, 2012 | fluorescence polarization, His-ERG Ets domain / labelled DNA | actives 0.028% (n = 370,000); active = well fitted inhibition curve with a large enough effect in the polarisation, with a control signal flat; inconclusive = small, poorly fitted or top-dose-only effect, or effect the other way, or a change in a side signal; inactive = no such curve, though single readings can be large or run the other way; the % refers to the polarisation;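 note: polarization taken with two DNA probes labelled with fluorescein and Texas red; % of control where 0% means no effect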
Target sequence (P11308 whole entry, looked up, the tested form may be a part): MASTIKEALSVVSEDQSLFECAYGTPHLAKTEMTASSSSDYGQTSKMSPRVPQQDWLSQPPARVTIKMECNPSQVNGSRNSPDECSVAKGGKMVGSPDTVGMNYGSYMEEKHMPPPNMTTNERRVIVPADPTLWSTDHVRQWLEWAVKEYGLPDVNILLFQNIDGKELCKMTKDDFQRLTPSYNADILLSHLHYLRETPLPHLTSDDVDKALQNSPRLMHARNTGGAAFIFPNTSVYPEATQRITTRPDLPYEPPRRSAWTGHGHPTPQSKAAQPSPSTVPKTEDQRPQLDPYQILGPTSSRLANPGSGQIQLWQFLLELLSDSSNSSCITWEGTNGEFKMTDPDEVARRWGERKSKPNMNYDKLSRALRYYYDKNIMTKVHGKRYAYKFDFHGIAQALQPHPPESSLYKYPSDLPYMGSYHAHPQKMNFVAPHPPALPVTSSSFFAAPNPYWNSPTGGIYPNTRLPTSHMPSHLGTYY
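His-tagged ERG Ets domain (1 uM in the protein solution; 300mM KCl, 50mM Tris-HCl, 1mM EDTA, 1mM DTT, pH 7.5) received compound, then a probe mix of 5 nM fluorescein-DNA and 100nM Texas-615-DNA. Fluorescence polarization was read for both dyes.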
Abeta yeast res – qHTS for compounds that reverse cellular toxicity of Amyloid beta (A-beta) peptide in yeast: Primary Screen. yeast expressing A-beta42, growth rescue, OD600, 48 h; response scale: 0% DMSO, 100% iron-clioquinol control. Potency, µM (top dose mostly 46.1 µM), actives largely listed as activators. actives 0.063% (n = 410,000). AID 1347071, 2019; note: nearly all actives have a fitted effect of over 55% in size
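Yeast growth medium received pinned compounds, then yeast cells expressing toxic A-beta were added; plates incubated at 30 C for 48 hr. Growth read as absorbance at 600 nm, normalized to DMSO and equimolar FeCl3 plus clioquinol controls.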
Mito fusion yeast – qHTS Assay for Small Molecule Inhibitors of Mitochondrial Division or Activators of Mitochondrial Fusion; AID 485298, 2010; actives 0.23% (n = 320,000); Potency, µM (highest dose often 46.1 µM), without a hit: at the highest dose growth rescue (activation), actives largely listed as activators; S. cerevisiae fusion-defective mutant growth rescue, CellTiterGlo 48 h; note: % of control where 0% means no effect; nearly all actives have a fitted effect of over 45% in size
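Compounds are tested for their ability to restore growth of mitochondrial fusion-defective yeast strains at non-permissive 37C in YPEG medium over 48 hours. Viability is quantified by luciferase luminescence.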
FUS suppressor – qHTS for Suppressors of FUS Proteinopathy: Primary screen using FUS-linked yeast assay; actives 0.24% (n = 390,000); S. cerevisiae FUS-expressing, growth rescue, OD600, 24 h; Potency, µM (doses to about 76.6 µM), hits mostly activators;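 note: plate controls were DMSO vehicle for no effect and reference control for full effect; nearly all actives have a fitted effect of over 55% in size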
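Compound concentration series was pinned onto galactose-induced FUS-expressing yeast seeded at OD 0.005. Plates sat 24hr at 30C; absorbance at 600 nm gave growth. DMSO served as background control.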
aSyn yeast inh – qHTS of alpha-syn Inhibitors; Yeast expressing alpha-synuclein, growth rescue, BacTiter-Glo, 24 h; Potency, µM (highest dose often 46.1 µM), inactives show at the top dose growth rescue (activation), hits mostly activators; actives 0.14% (n = 370,000); AID 652106, 2013; note: % of control where 0% means no effect; nearly all actives have a fitted effect of over 65% in size
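Readout is rescue of growth in alpha-synuclein-expressing yeast, so inhibitors of toxicity appear as activators. Growth after 24 hr at 30 deg C in galactose medium is quantified by luminescence.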
Numbers without * were called inactive; ! = repeats disagree. Unless noted, calls come from the whole dose curve; as a rule, active = well fitted curve in the direction sought with a large enough effect; inconclusive = small, poorly fitted or top-dose-only effect, or another doubt; inactive = no such curve, though single readings can be large; an effect the other way counts as inactive or inconclusive. Potency is the fitted concentration of half-maximal effect.

O=C1NCCOC(=O)[C@@H](Cc2ccc(F)cc2)CC/C=C/C[C@H]1CC(=O)N(CCO)Cc1ccccc1 was read as TDP-43 yeast inh 19%, ERG Ets-DNA blk 2%, Abeta yeast res inactive, FUS suppressor inactive and aSyn yeast inh inconclusive.
C#CCCC[C@@H]1OC(=O)CNC(=O)C([C@@H](C)CC)NC(=O)[C@@H]2CCCN2C(=O)C([C@@H](C)CC)OC(=O)[C@H](Cc2ccccc2)N(C)C(=O)[C@H](C(C)C)NC(=O)C1(C)C (stereo partly specified) was read as TDP-43 yeast inh -7%, Abeta yeast res inactive, FUS suppressor 7.9µM* and aSyn yeast inh 3%.
Screening COc1cc(C=C2C(=O)NC(=O)NC2=O)ccc1OCc1ccc([N+](=O)[O-])cc1 returned TDP-43 yeast inh 11µM*, ERG Ets-DNA blk 6%, Abeta yeast res inactive, Mito fusion yeast 0%, FUS suppressor inactive and aSyn yeast inh -6%.
`O=C(NC1CCCCC1)N1Cc2cc(-c3ccccc3)ccc2-n2nncc2C1` gave TDP-43 yeast inh 20µM*, Abeta yeast res inactive, FUS suppressor inactive and aSyn yeast inh 10%.
COc1ccc(-c2coc3c(C(=O)Nc4cc(OC)c(OC)c(OC)c4)cccc23)c(C)c1 was read as TDP-43 yeast inh inconclusive, Abeta yeast res inactive, FUS suppressor inactive and aSyn yeast inh -5%.
For COc1ccc(C=C2C(=O)NC(=S)NC2=O)cc1OC the results were TDP-43 yeast inh -14%, ERG Ets-DNA blk -2%, Abeta yeast res inactive, FUS suppressor inactive and aSyn yeast inh -11%.
`CCC1(OC(=O)CN)C(=O)OCc2c1cc1n(c2=O)Cc2cc3ccccc3nc2-1` (stereo unspecified) gave TDP-43 yeast inh 27%, ERG Ets-DNA blk 1%, Abeta yeast res inactive, Mito fusion yeast 0.79µM*, FUS suppressor inactive and aSyn yeast inh 3%.
`Cc1ccc(Cn2nnnc2CN2CCC(n3nnc4cc(C(F)(F)F)ccc43)CC2)cc1` gave TDP-43 yeast inh inconclusive, ERG Ets-DNA blk -7%, Abeta yeast res inactive, Mito fusion yeast 11%, FUS suppressor inactive and aSyn yeast inh 14%.
Screening CC1=CC2OC3CC4OC(=O)C=CC=CC(=O)OCCC(C)C(O)C(=O)OCC2(CC1O)C4(C)C31CO1 (stereo unspecified) returned TDP-43 yeast inh 13µM*, ERG Ets-DNA blk -18%, Abeta yeast res inactive and aSyn yeast inh inconclusive.
O=C(Oc1ccc([N+](=O)[O-])cc1)N1CCN(/[N+]([O-])=N/Oc2ccc([N+](=O)[O-])cc2[N+](=O)[O-])CC1 was read as aSyn yeast inh -49%.
Screening CC[C@@]1(O)C(=O)OCc2c1cc1n(c2=O)Cc2cc3ccccc3nc2-1 returned Mito fusion yeast 13µM*! and aSyn yeast inh 18%.
For CC[C@@]1(O)C(=O)OCc2c1cc1n(c2=O)Cc2cc3c(NC(=O)CN)cccc3nc2-1 the results were TDP-43 yeast inh -6%, ERG Ets-DNA blk -7%, Abeta yeast res inactive, Mito fusion yeast 6%, FUS suppressor inactive and aSyn yeast inh -2%.
For S=C(NCCc1ccccc1)N1Cc2ccc(Br)cc2-n2nncc2C1 the results were TDP-43 yeast inh 25µM*, Abeta yeast res inconclusive, FUS suppressor inactive and aSyn yeast inh inconclusive.
`CC1=CC2OC3CC4OC(=O)C=CC=CC(C(C)O)OCC(O)C(C)CC(=O)OCC2(CC1O)C4(C)C31CO1` (stereo unspecified) gave TDP-43 yeast inh inconclusive, Abeta yeast res inactive and aSyn yeast inh -10%.
CCCCC[C@@H]1CCCCC[C@@H](O)C[C@@H](O)[C@H](O)/C=C/C(=O)O1 was read as TDP-43 yeast inh 0%, Abeta yeast res inactive, FUS suppressor inactive and aSyn yeast inh 9%.
Screening O=C(C[C@H]1C=C[C@H](NC(=O)Nc2ccccc2F)[C@@H](CO)O1)NCc1ccc(-c2ccccc2)cc1 returned TDP-43 yeast inh 17%, Abeta yeast res inactive, FUS suppressor inactive and aSyn yeast inh inconclusive.
O=C1NC(=O)C(=Cc2ccc(Oc3ccc([N+](=O)[O-])cc3)cc2)C(=O)N1 was read as TDP-43 yeast inh 16µM*, ERG Ets-DNA blk -2%, Abeta yeast res inactive, Mito fusion yeast 2%, FUS suppressor inactive and aSyn yeast inh -1%.
`CC[n+]1c(-c2ccccc2)c2cc(N)ccc2c2ccc(N)cc21` gave TDP-43 yeast inh -10%, ERG Ets-DNA blk 16µM*, Abeta yeast res inactive and aSyn yeast inh -3%.
For Cc1cccc(Cn2cc(C=O)c3ccccc32)c1 the results were TDP-43 yeast inh 14µM*, ERG Ets-DNA blk -1%, Abeta yeast res inactive, Mito fusion yeast 27%, FUS suppressor inactive and aSyn yeast inh 7%.
For S=C(NCCc1ccccc1)N1Cc2cc(Br)ccc2-n2nncc2C1 the results were TDP-43 yeast inh 22µM*, Abeta yeast res inconclusive, FUS suppressor inactive and aSyn yeast inh inconclusive.
O=C(NC1CCCCCC1)c1ccc[nH]c1=S was read as TDP-43 yeast inh inconclusive, ERG Ets-DNA blk -1%, Abeta yeast res inactive, Mito fusion yeast 7%, FUS suppressor inactive and aSyn yeast inh -46%.
COc1ccc(-c2ccc3c(c2)CN(C(=S)NCCc2ccccc2)Cc2cnnn2-3)cc1 was read as TDP-43 yeast inh inconclusive, Abeta yeast res inactive, FUS suppressor inactive and aSyn yeast inh 4µM*.
`Cc1cc([C@@H]2CCCN2C)on1` gave Mito fusion yeast -30% and aSyn yeast inh 2%.
`COc1cc(C(=O)NCCSc2c(-c3ccccc3)[nH]c3ccccc23)cc(OC)c1OC` gave TDP-43 yeast inh inconclusive, ERG Ets-DNA blk -5%, Abeta yeast res inactive and FUS suppressor inconclusive.
Screening O=Cc1cn(Cc2cccc([N+](=O)[O-])c2)c2ccccc12 returned TDP-43 yeast inh 28%, ERG Ets-DNA blk -9%, Abeta yeast res inactive, Mito fusion yeast 14% and aSyn yeast inh 8%.
Cc1ccc(Cn2nnnc2CN2CCC(n3nnc4cc(C)ccc43)CC2)cc1 was read as TDP-43 yeast inh 20µM*, ERG Ets-DNA blk -12%, Abeta yeast res inactive, Mito fusion yeast 14%, FUS suppressor inactive and aSyn yeast inh 2%.
